According to PubChem BioAssay (EPA / NIEHS):
Results filed as inconclusive are left out. Activity calls are given as the source filed them. Rule for the calls, unless noted: active = hit-call score of the fitted dose curve at least 0.9, where 1 is the maximum; inconclusive = response in the unintended direction; inactive = score below 0.9.

What was measured:
[1] = ATG_TGFb_CIS: Attagene CIS-FACTORIAL HepG2 Assay for human Transforming Growth Factor (TGF) (AID 2282967; active = hit-call score of the fitted dose curve at least 0.9, where 1 is the maximum; inactive = score below 0.9); details: HepG2 Attagene CIS TGFb reporter, mRNA transcription; actives raise or lower the signal
Outline: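 Bidirectional fitting relative to DMSO gave the endpoint. Underlying data: reporter mRNA from HepG2 cells carrying transiently transfected cis-regulated reporter constructs, harvested 24 h after dosing and analyzed by RT-PCR and capillary electrophoresis.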

[2] = ATG_VDRE_CIS: Attagene CIS-FACTORIAL HepG2 Assay for human Vitamin D Receptor Element (VDRE) (AID 2282968; active = hit-call score of the fitted dose curve at least 0.9, where 1 is the maximum; inactive = score below 0.9); details: HepG2 VDRE cis-reporter transcription, actives raise or lower the signal
Outline: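 Cell-based multiplexed reporter format in human liver HepG2 cells, 24 h post-dose. Fluorescence from capillary electrophoresis of reporter cDNA gives the signal, with DMSO as negative control and baseline.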

[3] = biological target: Nuclear receptor subfamily 1 group I member 3 (Homo sapiens) (UniProt Q14994); assay: ATG_CAR_TRANS: Attagene TRANS-FACTORIAL HepG2 Assay for human Constitutive Androstane Receptor (CAR) (AID 2282969); details: HepG2 Attagene TRANS-FACTORIAL CAR reporter;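 note: activators raise reporter mRNA above DMSO so AC50 marks induction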
Chain of Nuclear receptor subfamily 1 group I member 3 (Homo sapiens) (Q14994 whole entry, looked up, the tested form may be a part): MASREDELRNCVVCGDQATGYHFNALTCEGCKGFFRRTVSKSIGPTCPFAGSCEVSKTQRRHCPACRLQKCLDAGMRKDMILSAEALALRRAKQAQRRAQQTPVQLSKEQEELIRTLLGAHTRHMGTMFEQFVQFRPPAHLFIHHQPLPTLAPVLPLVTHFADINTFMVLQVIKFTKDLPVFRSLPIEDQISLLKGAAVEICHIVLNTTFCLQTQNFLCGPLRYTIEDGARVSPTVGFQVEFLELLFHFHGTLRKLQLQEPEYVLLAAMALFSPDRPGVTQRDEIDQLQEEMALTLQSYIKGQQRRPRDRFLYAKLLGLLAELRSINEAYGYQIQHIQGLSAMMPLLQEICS
Outline: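 HepG2 cells transiently transfected with GAL4-UAS reporter units; TRANS format reads activity of exogenous chimeric NR-Gal4 protein. After 24 h dosing, reporter mRNA quantified by RT-PCR, 6-FAM labelling and capillary electrophoresis; gain of signal fitted against DMSO.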

[4] = biological target: Estrogen receptor (Homo sapiens) (UniProt P03372); assay: ATG_ERa_TRANS: Attagene TRANS-FACTORIAL HepG2 Assay for human Estrogen Receptor alpha (ERa) (AID 2282970); details: HepG2 Attagene TRANS ERa GAL4 reporter, mRNA
Outline: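 Human liver HepG2, transient transfection of multiple GAL4-UAS reporter units; TRANS format (exogenous NR-Gal4 chimera). 24 h dosing. Readout: reporter mRNA, RT-PCR, 6-FAM primer extension, HpaI digest, capillary electrophoresis. Positive direction vs DMSO.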

[5] = biological target: Steroid hormone receptor ERR1 (Homo sapiens) (UniProt P11474); assay: ATG_ERRa_TRANS: Attagene TRANS-FACTORIAL HepG2 Assay for human Estrogen-Related Receptor alpha (ERRa) (AID 2282971); details: HepG2 Attagene TRANS reporter, ERRa transactivation
Chain of Steroid hormone receptor ERR1 (Homo sapiens) (P11474 whole entry, looked up, the tested form may be a part): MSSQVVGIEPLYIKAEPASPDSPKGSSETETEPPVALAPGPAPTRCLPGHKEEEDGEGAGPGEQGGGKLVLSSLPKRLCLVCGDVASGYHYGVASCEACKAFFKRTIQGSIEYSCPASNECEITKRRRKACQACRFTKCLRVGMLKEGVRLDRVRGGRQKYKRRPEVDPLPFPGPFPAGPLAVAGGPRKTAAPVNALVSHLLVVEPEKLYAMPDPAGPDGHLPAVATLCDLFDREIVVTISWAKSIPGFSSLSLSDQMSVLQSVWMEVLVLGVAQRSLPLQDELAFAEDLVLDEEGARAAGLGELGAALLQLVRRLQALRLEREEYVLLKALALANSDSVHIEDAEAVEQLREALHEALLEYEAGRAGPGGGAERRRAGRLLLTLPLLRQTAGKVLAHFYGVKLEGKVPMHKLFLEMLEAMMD
Outline: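 Reporter transcript induction was quantified by RT-PCR and capillary electrophoresis of FAM-labelled, HpaI-cut products after 24 h treatment of HepG2 cells carrying transiently transfected GAL4-UAS reporter units and an exogenous ERRa-Gal4 fusion; activity scored as increase over DMSO.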

[6] = biological target: X-box-binding protein 1 (Homo sapiens) (UniProt P17861); assay: ATG_Xbp1_CIS: Attagene CIS-FACTORIAL HepG2 Assay for human X-box Binding Protein 1 (XBP1) (AID 2282972; active = hit-call score of the fitted dose curve at least 0.9, where 1 is the maximum; inactive = score below 0.9); details: HepG2 XBP1 cis-element reporter, Attagene multiplex; actives raise or lower the signal
Chain of X-box-binding protein 1 (Homo sapiens) (P17861 whole entry, looked up): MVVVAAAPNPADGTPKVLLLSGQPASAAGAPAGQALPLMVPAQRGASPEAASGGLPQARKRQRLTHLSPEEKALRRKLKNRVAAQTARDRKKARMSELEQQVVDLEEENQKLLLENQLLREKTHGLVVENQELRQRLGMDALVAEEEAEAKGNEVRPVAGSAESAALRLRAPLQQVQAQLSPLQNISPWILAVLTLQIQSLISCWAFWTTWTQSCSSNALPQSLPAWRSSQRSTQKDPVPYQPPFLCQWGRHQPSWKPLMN
Outline: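 After a 24-hour chemical exposure of HepG2 cells carrying cis-regulated reporters, reporter mRNA levels are assessed. Quantification uses RT-PCR, 6-FAM labelling and capillary electrophoresis. Gain- or loss-of-signal is fitted against DMSO.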

[7] = biological target: Oxysterols receptor LXR-alpha (Homo sapiens) (UniProt Q13133); assay: ATG_LXRa_TRANS: Attagene TRANS-FACTORIAL HepG2 Assay for human Liver X Receptor alpha (LXRa) (AID 2282980); details: HepG2 Attagene TRANS reporter, LXRa transactivation
Chain of Oxysterols receptor LXR-alpha (Homo sapiens) (Q13133 whole entry, looked up, the tested form may be a part): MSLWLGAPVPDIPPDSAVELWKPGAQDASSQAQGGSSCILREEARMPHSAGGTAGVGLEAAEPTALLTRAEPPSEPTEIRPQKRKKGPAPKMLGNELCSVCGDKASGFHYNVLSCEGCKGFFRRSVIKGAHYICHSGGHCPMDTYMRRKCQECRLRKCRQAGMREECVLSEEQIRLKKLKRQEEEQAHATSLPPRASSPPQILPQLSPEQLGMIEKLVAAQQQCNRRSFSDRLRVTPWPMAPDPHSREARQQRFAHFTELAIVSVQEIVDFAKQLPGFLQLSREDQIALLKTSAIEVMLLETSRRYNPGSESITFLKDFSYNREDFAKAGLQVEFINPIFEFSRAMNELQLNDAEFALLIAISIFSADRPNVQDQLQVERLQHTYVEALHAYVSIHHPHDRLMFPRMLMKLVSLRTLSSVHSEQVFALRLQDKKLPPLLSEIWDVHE
Outline: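 Transfect HepG2 with GAL4-UAS multiplex reporter constructs (TRANS format, chimeric receptor-GAL4); treat 24 h; extract RNA, reverse-transcribe, PCR-amplify, FAM-label, HpaI-digest; resolve fragments by capillary electrophoresis. Upward response vs DMSO.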

[8] = biological target: Hepatocyte nuclear factor 4-alpha (Homo sapiens) (UniProt P41235); assay: ATG_HNF4a_TRANS: Attagene TRANS-FACTORIAL HepG2 Assay for human Hepatocyte Nuclear Factor 4 alpha (HNF4a) (AID 2282982); details: HepG2 HNF4a transactivation reporter, mRNA readout
Chain of Hepatocyte nuclear factor 4-alpha (Homo sapiens) (P41235 whole entry, looked up, the tested form may be a part): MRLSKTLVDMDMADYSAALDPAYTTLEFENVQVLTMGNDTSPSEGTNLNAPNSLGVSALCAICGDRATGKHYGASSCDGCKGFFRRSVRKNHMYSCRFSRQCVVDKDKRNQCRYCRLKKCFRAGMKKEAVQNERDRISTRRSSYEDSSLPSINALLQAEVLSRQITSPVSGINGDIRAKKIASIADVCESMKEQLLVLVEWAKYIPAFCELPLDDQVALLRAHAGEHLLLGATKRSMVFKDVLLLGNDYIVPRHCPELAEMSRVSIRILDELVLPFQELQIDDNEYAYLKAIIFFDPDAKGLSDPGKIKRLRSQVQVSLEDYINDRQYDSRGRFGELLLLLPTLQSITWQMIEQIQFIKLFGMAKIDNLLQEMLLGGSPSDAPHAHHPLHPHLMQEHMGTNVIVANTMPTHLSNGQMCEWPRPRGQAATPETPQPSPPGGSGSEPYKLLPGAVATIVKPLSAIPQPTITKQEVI
Outline: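 Gain-of-signal mRNA induction, relative to DMSO vehicle, was read after 24 h compound treatment of HepG2 cells bearing transfected GAL4-UAS reporters. Detection used RT-PCR, 6-FAM primer extension and capillary electrophoresis.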

[9] = ATG_M_06_TRANS: Attagene TRANS-FACTORIAL HepG2 Assay for M06 Transcription Factor (Internal Marker) (AID 2282983); details: HepG2 Attagene TRANS M06 internal marker reporter
Outline: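 Transfect HepG2 with MRTUs → dose compounds 24 h → isolate RNA, oligo(dT) RT → PCR with reporter primers → 6-FAM primer extension → HpaI digest → CE fragment analysis. Positive direction vs DMSO.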

[10] = biological target: Nuclear receptor subfamily 4 group A member 2 (Homo sapiens) (UniProt P43354); assay: ATG_NURR1_TRANS: Attagene TRANS-FACTORIAL HepG2 Assay for human Nuclear Receptor Related Protein 1 (NURR1) (AID 2282985); details: HepG2 Attagene TRANS reporter, mRNA readout
Chain of Nuclear receptor subfamily 4 group A member 2 (Homo sapiens) (P43354 whole entry, looked up): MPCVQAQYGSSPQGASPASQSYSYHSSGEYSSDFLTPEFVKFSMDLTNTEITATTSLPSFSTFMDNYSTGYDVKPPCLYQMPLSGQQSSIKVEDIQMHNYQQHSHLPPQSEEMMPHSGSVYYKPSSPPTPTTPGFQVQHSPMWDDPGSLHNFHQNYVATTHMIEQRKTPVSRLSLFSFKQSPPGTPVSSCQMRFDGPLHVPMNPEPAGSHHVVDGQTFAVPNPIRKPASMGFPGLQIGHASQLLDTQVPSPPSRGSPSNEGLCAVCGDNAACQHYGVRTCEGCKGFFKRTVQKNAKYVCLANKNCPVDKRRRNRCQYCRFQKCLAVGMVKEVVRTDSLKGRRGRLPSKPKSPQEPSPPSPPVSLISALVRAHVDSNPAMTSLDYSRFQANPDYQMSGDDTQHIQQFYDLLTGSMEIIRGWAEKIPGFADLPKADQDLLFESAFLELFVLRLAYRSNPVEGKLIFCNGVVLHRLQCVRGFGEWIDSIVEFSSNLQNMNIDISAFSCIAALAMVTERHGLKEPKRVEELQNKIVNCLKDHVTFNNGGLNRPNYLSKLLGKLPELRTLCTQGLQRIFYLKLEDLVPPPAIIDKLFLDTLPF
Outline: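 HepG2 / transient MRTU transfection / 24 h compound exposure / RT-PCR + CE fluorescence of reporter mRNA / gain-of-signal vs DMSO.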

[11] = biological target: Transcriptional activator Myb (Homo sapiens) (UniProt P10242); assay: ATG_Myb_CIS: Attagene CIS-FACTORIAL HepG2 Assay for human Myeloblastosis (Myb) Proto-Oncogene Transcription Factor (AID 2282986; active = hit-call score of the fitted dose curve at least 0.9, where 1 is the maximum; inactive = score below 0.9); details: HepG2 Attagene CIS-FACTORIAL Myb reporter transcription; actives raise or lower the signal
Chain of Transcriptional activator Myb (Homo sapiens) (P10242 whole entry, looked up): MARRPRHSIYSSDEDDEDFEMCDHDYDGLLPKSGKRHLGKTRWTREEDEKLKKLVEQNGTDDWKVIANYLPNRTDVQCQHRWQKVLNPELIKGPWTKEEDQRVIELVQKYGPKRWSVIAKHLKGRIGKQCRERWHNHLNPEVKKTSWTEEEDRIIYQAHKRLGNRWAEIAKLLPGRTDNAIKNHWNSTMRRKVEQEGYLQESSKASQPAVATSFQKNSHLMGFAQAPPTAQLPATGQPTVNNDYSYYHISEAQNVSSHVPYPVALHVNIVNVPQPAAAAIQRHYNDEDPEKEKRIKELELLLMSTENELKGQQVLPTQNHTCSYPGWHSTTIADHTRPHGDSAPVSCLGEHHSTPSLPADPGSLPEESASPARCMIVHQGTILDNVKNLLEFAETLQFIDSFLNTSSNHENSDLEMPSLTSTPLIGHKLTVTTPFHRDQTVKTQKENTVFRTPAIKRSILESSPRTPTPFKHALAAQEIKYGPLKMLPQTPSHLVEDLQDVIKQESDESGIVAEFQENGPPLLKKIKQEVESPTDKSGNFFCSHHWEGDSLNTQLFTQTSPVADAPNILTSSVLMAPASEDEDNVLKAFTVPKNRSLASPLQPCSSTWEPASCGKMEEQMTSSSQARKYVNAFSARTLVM
Outline: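 HepG2, transient MRTU transfection (cis-element promoters, endogenous TF activity), 24 h compound exposure. Readout: reporter mRNA via RT-PCR, 6-FAM labeling, HpaI digest, capillary electrophoresis. Gain/loss fit vs DMSO.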

[12] = biological target: Nuclear respiratory factor 1 (Homo sapiens) (UniProt Q16656); assay: ATG_NRF1_CIS: Attagene CIS-FACTORIAL HepG2 Assay for human Nuclear Respiratory Factor 1 (NRF1) Orphan Gene (AID 2282987; active = hit-call score of the fitted dose curve at least 0.9, where 1 is the maximum; inactive = score below 0.9); details: HepG2 NRF1 cis-element reporter, Attagene multiplex; actives raise or lower the signal
Chain of Nuclear respiratory factor 1 (Homo sapiens) (Q16656 whole entry, looked up): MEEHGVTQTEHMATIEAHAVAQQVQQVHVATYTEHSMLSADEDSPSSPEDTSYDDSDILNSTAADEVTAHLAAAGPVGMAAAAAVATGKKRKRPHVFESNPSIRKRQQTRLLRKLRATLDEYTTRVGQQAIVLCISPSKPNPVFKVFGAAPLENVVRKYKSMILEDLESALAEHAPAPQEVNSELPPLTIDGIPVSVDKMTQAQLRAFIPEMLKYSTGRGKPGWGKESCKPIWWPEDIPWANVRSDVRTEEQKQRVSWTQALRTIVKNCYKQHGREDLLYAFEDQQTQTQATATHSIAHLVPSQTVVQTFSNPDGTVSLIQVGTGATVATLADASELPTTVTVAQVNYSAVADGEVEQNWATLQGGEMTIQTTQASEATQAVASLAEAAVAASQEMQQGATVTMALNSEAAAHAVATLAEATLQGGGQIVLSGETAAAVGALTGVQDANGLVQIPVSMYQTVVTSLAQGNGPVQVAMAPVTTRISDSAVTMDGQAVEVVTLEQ
Outline: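 Endogenous NRF1-driven reporter transcription measured in transiently transfected human HepG2 liver cells. Readout: reporter mRNA by RT-PCR and capillary electrophoresis with fluorescence detection, 24 h post-dosing. Gain or loss of signal fitted relative to DMSO baseline.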

[13] = ATG_M_19_TRANS: Attagene TRANS-FACTORIAL HepG2 Assay for M19 Transcription Factor (Internal Marker) (AID 2282974); details: HepG2 Attagene TRANS-FACTORIAL M19 internal marker reporter
Outline: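 24 h chemical exposure of transiently transfected HepG2 (MRTU library). RNA → oligo(dT) RT → PCR → 6-FAM labelling → HpaI cut → CE fluorescence. Positive-direction fit vs DMSO baseline; background internal-marker readout.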

[14] = ATG_GAL4_TRANS: Attagene TRANS-FACTORIAL HepG2 Assay for GAL4 (Internal Marker) (AID 2282976); details: HepG2 Attagene TRANS GAL4 internal marker reporter
Outline: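 First, HepG2 cells were transfected with reporter units under GAL4-UAS control. Next, they were treated with chemical for 24 h. Finally, RNA was reverse-transcribed, PCR-amplified, FAM-labelled and resolved by capillary electrophoresis, with induction scored against DMSO.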

[15] = biological target: Glucocorticoid receptor (Homo sapiens) (UniProt P04150); assay: ATG_GR_TRANS: Attagene TRANS-FACTORIAL HepG2 Assay for human Glucocorticoid Receptor (GR) (AID 2282978); details: HepG2 Attagene TRANS GR reporter, mRNA transcription;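 note: activators score as hits since higher reporter transcript over DMSO is fitted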
Chain of Glucocorticoid receptor (Homo sapiens) (P04150 whole entry, looked up, the tested form may be a part): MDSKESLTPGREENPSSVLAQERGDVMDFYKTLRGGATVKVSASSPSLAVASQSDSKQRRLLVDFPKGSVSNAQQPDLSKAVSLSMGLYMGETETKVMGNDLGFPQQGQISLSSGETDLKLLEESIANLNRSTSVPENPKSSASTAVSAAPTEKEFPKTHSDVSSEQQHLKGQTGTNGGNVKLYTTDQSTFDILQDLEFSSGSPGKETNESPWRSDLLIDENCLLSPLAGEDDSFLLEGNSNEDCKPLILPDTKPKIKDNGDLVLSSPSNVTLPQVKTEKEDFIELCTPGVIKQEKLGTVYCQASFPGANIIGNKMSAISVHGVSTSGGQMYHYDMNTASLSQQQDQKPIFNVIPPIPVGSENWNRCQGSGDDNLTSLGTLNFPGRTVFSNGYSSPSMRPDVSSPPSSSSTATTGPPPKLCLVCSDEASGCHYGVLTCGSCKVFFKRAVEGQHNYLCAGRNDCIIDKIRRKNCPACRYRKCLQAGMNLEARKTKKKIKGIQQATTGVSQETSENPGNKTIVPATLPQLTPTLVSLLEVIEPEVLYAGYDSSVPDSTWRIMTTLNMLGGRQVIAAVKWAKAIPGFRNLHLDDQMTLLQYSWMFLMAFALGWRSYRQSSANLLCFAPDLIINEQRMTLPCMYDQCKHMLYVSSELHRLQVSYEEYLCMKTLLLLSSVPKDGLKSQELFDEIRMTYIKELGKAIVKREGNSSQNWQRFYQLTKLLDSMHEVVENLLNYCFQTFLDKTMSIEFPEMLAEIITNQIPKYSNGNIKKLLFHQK
Outline: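 Transient MRTU transfection of HepG2 (GAL4-UAS reporters, exogenous NR-GAL4 chimeras), 24 h dosing. Readout: reporter transcript via RT-PCR + capillary electrophoresis fluorescence. Positive direction vs DMSO baseline.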

[16] = biological target: Oxysterols receptor LXR-beta (Homo sapiens) (UniProt P55055); assay: ATG_LXRb_TRANS: Attagene TRANS-FACTORIAL HepG2 Assay for human Liver X Receptor beta (LXRb) (AID 2282981); details: HepG2 Attagene TRANS GAL4-LXRb reporter, mRNA
Chain of Oxysterols receptor LXR-beta (Homo sapiens) (P55055 whole entry, looked up, the tested form may be a part): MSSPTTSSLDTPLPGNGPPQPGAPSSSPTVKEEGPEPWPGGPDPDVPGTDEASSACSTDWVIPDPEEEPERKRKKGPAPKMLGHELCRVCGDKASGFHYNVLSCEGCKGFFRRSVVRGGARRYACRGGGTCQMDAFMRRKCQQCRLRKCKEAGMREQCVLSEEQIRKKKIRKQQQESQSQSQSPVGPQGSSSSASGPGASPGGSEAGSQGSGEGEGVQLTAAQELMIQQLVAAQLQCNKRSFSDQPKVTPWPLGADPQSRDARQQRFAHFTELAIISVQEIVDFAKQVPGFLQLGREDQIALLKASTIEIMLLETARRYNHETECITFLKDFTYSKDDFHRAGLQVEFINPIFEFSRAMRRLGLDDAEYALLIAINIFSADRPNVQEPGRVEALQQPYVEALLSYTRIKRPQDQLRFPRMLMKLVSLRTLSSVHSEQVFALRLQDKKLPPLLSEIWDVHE
Outline: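 Gain-of-signal mRNA reporter endpoint, DMSO as negative control. Transiently transfected HepG2 cells carrying the NR-Gal4 chimera and GAL4-UAS reporter units were treated 24 h; transcripts quantified by RT-PCR and capillary electrophoresis fluorescence.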

[17] = ATG_M_32_TRANS: Attagene TRANS-FACTORIAL HepG2 Assay for M32 Transcription Factor (Internal Marker) (AID 2282984); details: HepG2 Attagene TRANS M32 internal marker reporter;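 note: transcript level of a background control reporter unit measured by RT-PCR and capillary electrophoresis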
Outline: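 Capillary electrophoresis of 6-FAM-labelled reporter fragments gives the signal; data fitted for gain over DMSO negative control. Source: HepG2 cells bearing transient multiple reporter transcription units, 24 h exposure.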

[18] = biological target: Bile acid receptor (Homo sapiens) (UniProt Q96RI1); assay: ATG_FXR_TRANS: Attagene TRANS-FACTORIAL HepG2 Assay for Farnesoid X Receptor (FXR) (AID 2282979); details: HepG2 Attagene TRANS FXR-GAL4 reporter transcription;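 note: hits raise reporter mRNA above DMSO so AC50 marks FXR activation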
Outline: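 Transient transfection of HepG2 with multiplexed GAL4-UAS reporter units; exogenous FXR-GAL4 chimera. Dose 24 h → TriZol RNA → oligo(dT) RT → PCR, 6-FAM primer extension, HpaI cut → CE. Gain vs DMSO.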

## c1ccc(N=NNc2ccccc2)cc1
[1]
  outcome: inactive
[2]
  AC50: 28.4 µM (active)
[3]
  outcome: inactive
[4]
  AC50: 27.1 µM (active)
[5]
  outcome: inactive
[6]
  AC50: 108 µM (active)
[7]
  outcome: inactive
[8]
  outcome: inactive
[9]
  outcome: inactive
[10]
  AC50: 39.7 µM (active)
[11]
  outcome: inactive
[12]
  outcome: inactive

## COP(=S)(OC)Oc1c(Cl)cc(C)cc1Cl
[1]
  outcome: inactive
[2]
  AC50: 7.7 µM (active)
[3]
  outcome: inactive
[4]
  AC50: 3.3 µM (active)
[5]
  outcome: inactive
[6]
  outcome: inactive
[13]
  outcome: inactive
[14]
  outcome: inactive
[15]
  outcome: inactive
[16]
  outcome: inactive
[17]
  outcome: inactive
[10]
  outcome: inactive
[11]
  outcome: inactive
[12]
  outcome: inactive

## BrCCBr
[1]
  outcome: inactive
[2]
  outcome: inactive
[3]
  outcome: inactive
[4]
  AC50: 27.5 µM (active)
[5]
  outcome: inactive
[6]
  outcome: inactive
[13]
  outcome: inactive
[14]
  outcome: inactive
[15]
  outcome: inactive
[7]
  outcome: inactive
[16]
  outcome: inactive
[10]
  outcome: inactive
[11]
  outcome: inactive
[12]
  outcome: inactive

## CC(Br)C(=O)O (stereo unspecified)
[1]
  outcome: inactive
[2]
  outcome: inactive
[3]
  outcome: inactive
[4]
  outcome: inactive
[6]
  outcome: inactive
[13]
  outcome: inactive
[14]
  outcome: inactive
[8]
  outcome: inactive
[17]
  outcome: inactive
[11]
  outcome: inactive
[12]
  outcome: inactive

## Cc1ccc(N)cc1Cl
[1]
  outcome: inactive
[2]
  outcome: inactive
[3]
  outcome: inactive
[4]
  outcome: inactive
[6]
  outcome: inactive
[7]
  outcome: inactive
[16]
  outcome: inactive
[9]
  outcome: inactive
[11]
  outcome: inactive
[12]
  outcome: inactive

## CCC(C)(C)c1ccc(O)c(C(C)(C)CC)c1
[1]
  outcome: inactive
[2]
  AC50: 15.9 µM (active)
[3]
  AC50: 33.4 µM (active)
[4]
  AC50: 33.4 µM (active)
[5]
  outcome: inactive
[6]
  outcome: inactive
[13]
  outcome: inactive
[15]
  outcome: inactive
[18]
  AC50: 49.5 µM (active)
[7]
  AC50: 9.67 µM (active)
[16]
  AC50: 23.6 µM (active)
[8]
  outcome: inactive
[17]
  outcome: inactive
[10]
  AC50: 33.4 µM (active)
[11]
  outcome: inactive
[12]
  outcome: inactive

## CC(C)C1CCC(Cc2ccc(Cl)cc2)C1(O)Cn1cncn1 (stereo unspecified)
[1]
  outcome: inactive
[2]
  AC50: 4.62 µM (active)
[3]
  outcome: inactive
[4]
  outcome: inactive
[6]
  outcome: inactive
[13]
  outcome: inactive
[14]
  outcome: inactive
[15]
  outcome: inactive
[18]
  outcome: inactive
[7]
  outcome: inactive
[16]
  outcome: inactive
[9]
  outcome: inactive
[17]
  outcome: inactive
[11]
  outcome: inactive
[12]
  outcome: inactive

## [O-][Cl+2]([O-])O
[1]
  outcome: inactive
[2]
  outcome: inactive
[3]
  outcome: inactive
[6]
  outcome: inactive
[14]
  outcome: inactive
[7]
  outcome: inactive
[16]
  outcome: inactive
[8]
  outcome: inactive
[9]
  outcome: inactive
[17]
  outcome: inactive
[10]
  outcome: inactive
[12]
  outcome: inactive

## Nc1ccc(-c2ccc(N)c(Cl)c2)cc1Cl
[1]
  outcome: inactive
[2]
  AC50: 37.6 µM (active)
[4]
  AC50: 2.04 µM (active)
[6]
  outcome: inactive
[13]
  outcome: inactive
[15]
  outcome: inactive
[16]
  outcome: inactive
[8]
  outcome: inactive
[9]
  outcome: inactive
[17]
  outcome: inactive
[10]
  outcome: inactive
[11]
  outcome: inactive
[12]
  outcome: inactive

## COc1cc2c(cc1OC)[C@@]13CCN4CC5=CCO[C@H]6CC(=O)N2[C@H]1[C@H]6[C@H]5C[C@H]43
[1]
  outcome: inactive
[2]
  outcome: inactive
[4]
  outcome: inactive
[6]
  outcome: inactive
[13]
  outcome: inactive
[8]
  outcome: inactive
[17]
  outcome: inactive
[11]
  outcome: inactive
[12]
  outcome: inactive
